Bioassay records as filed in PubChem.
The list is not random: actives were taken first. Their share in the collection is about 9.3%.
FLuc counter = firefly luciferase modulation, counter-screen for miR-21 project | AID 588342 | purified FLuc, Km substrates, luminescence inhibition | hit rate 6.9% among 360,000 | P08659 | Potency, µM (doses to about 57.5 µM), inactives show at the top dose activity change, negative = inhibition, most hits filed as inhibitors;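 also: plate controls were vehicle for no effect and reference inhibitor for full effect; nearly all actives have a fitted effect of over 55% in size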
Target sequence (P08659 whole entry, looked up): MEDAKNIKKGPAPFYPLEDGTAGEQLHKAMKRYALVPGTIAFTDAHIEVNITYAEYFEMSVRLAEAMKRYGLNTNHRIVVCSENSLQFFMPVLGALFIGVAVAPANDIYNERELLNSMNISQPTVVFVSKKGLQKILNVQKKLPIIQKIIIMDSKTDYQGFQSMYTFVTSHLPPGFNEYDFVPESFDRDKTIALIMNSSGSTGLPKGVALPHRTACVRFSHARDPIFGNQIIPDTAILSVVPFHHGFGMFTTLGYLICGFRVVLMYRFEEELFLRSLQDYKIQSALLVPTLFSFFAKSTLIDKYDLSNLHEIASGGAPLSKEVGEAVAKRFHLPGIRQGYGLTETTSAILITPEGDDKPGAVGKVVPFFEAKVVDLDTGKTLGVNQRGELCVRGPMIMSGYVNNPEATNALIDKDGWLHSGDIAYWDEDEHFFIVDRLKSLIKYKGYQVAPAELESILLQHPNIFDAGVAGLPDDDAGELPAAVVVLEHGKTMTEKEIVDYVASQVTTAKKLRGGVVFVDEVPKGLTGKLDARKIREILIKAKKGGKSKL
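Biochemical qHTS of compounds, final roughly 60 µM downward over six points, against 10 nM purified firefly luciferase using Km concentrations of substrates (10 uM D-luciferin, 10 uM ATP) in Tris acetate pH 7.5 buffer; luminescence output.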
Rab9 prom act = Rab9 promoter activation; Huh7 Rab9 promoter-luciferase reporter, luminescence, 24 h; hit rate 2.8% among 320,000; Potency, µM (series often up to 9.22 µM), for the others: at the top dose activation, negative = inhibition, usual class: activators; also: % of control where 0% means no effect; nearly all actives have a fitted effect of over 60% in size
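Luminescence from Amplite-detected luciferase (10 minutes, ambient) reports Rab9 promoter activation. Before that, stable Rab9-luciferase Huh7 cells (1500/well, reduced-serum OP-MEM I plus 10% FBS) were exposed to compound for 24 hours at 37C.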
ELG1 DNA repair = blocks ELG1-dependent DNA repair in HEK293T cells; HEK293T ELG1-luciferase reporter, luminescence, 16 h; DNA damage induced by 5-fluorouridine; Potency, µM (series often up to 46.1 µM), without a hit: at the top dose activity change, negative = inhibition, usual class: inhibitors; hit rate 2.3% among 330,000; also: % is scaled to controls: 0 for no effect and ±100 for the full control effect; nearly all actives have a fitted effect of over 55% in size
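Step one: seed 2,000 cells per well. Step two: pin-transfer compound or DMSO alongside 5-fluorouridine. Step three: incubate 16 hr, 37 °C, 5% CO2. Step four: add ONE-Glo, wait 30 min, read luminescence.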
NPC1 prom act = NPC1 promoter activation | Huh7 NPC1 promoter luciferase reporter, 24 h | Potency, µM (top dose mostly 9.22 µM), without a hit: top-dose activation, hits mostly activators | hit rate 2.4% among 320,000 | AID 485313; also: % of control where 0% means no effect; nearly all actives have a fitted effect of over 60% in size
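Compounds in DMSO were transferred onto Huh7 NPC1-luciferase reporter cells pre-incubated 2 h; after 24 h at 37 °C, Amplite reagent was dispensed and luminescence recorded 10 min later.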
ELG1 genotox = genotoxicity induction in ELG1-luciferase HEK293T cells; HEK293T ELG1-luciferase reporter, luminescence, 16 h; Potency, µM (series often up to 46 µM), for inactives: top-dose activity change, positive = activation, actives largely listed as activators; hit rate 1.3% among 330,000; AID 504466; also: % of control where 0% means no effect; nearly all actives have a fitted effect of over 60% in size
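Genotoxicity was scored as increased ELG1-luciferase reporter signal, measured by ONE-Glo luminescence (30 min, room temperature). Compound or vehicle exposure of the HEK293T reporter cells lasted 16 hr at 37°C.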
SMN2 splice up = increases expression of the SMN2 splice variant; HEK293 SMN2-luciferase splicing reporter, luminescence, 30-36 h; Potency, µM (top dose mostly 46.1 µM), without a hit: at the highest dose activity change, positive = activation, usual class: activators; hit rate 2.8% among 210,000; also: % of control where 0% means no effect; nearly all actives have a fitted effect of over 55% in size
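qHTS luciferase splicing reporter: luminescence rises when SMN2 exon 7 is included in transfected HEK293 cells. Compound exposure lasted 30-36 h at 37C, with 4.5 mM final sodium butyrate as control, followed by a ONE-Glo read.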
* marks the source's active call; other numbers are inactive results; ? = inconclusive; . = no result given; [ ] = another dose, or the depositor's remark. Calls follow the shape of the dose curve; as a rule, active = well fitted curve in the direction sought with a large enough effect; inconclusive = small, poorly fitted or top-dose-only effect, or another doubt; inactive = no such curve, though single readings can be large; an effect the other way counts as inactive or inconclusive. Potency is read from the fitted curve at half-maximal effect.

SMILES	FLuc counter	Rab9 prom act	ELG1 DNA repair	NPC1 prom act	ELG1 genotox	SMN2 splice up
Cc1ccccc1-n1ncc2c1CC(C)(C)CC2NC(=O)c1cn[nH]c1C (stereo unspecified)	3%	-5%	11%	-6%	8%	.
COc1ccc2oc(=O)c(C(C)=O)cc2c1	6%	1%	-7%	-4%	-1%	-19%
Cc1ccc(CSc2cn(CC(=O)N3CCCC3)c3ccccc23)cc1	15µM*	.	.	.	.	.
CN1CCN(C(=O)c2cnn3c(C(F)(F)F)cc(-c4cccs4)nc23)CC1	3%	-3%	5.8µM*	-7%	2%	6%
COc1ccccc1NC(=O)N1CCN(c2nnc(C)c3c(C)n(-c4ccccc4)nc23)CC1	-3%	.	.	.	.	.
COC(=O)c1c(C(=O)OC)c2ccccn2c1C(=O)c1ccc([N+](=O)[O-])cc1	1%	-9%	?	0%	-6%	.
COc1ccc(S(=O)(=O)N(CC(=O)NCc2cccnc2)c2ccc(C)cc2)cc1OC	1%	3%	-13%	2%	-29%	.
CCN1C(=O)/C(=C2\SC(=S)N(NC(=O)c3cccnc3)C2=O)c2ccccc21	1%	0%	1%	-5%	-3%	.
CSc1nc2ccc(NC(=O)c3ccc(F)c(F)c3)cc2s1	?	?	?	?	?	16µM*
CCCC1C(C#N)=C(N)Oc2n[nH]c(C(C)(C)C)c21 (stereo unspecified)	4%	-4%	0%	-1%	4%	-4%
NS(=O)(=O)c1ccc2nc(NC(=O)c3ccc4c(c3)OCCO4)sc2c1	-7%	3%	6%	-5%	3%	.
CCC/C=C(\CCC)C(NS(=O)(=O)c1cccs1)c1ccc(C(=O)OC)cc1 (stereo unspecified)	.	.	.	.	.	-12%
O=C1Nc2ccccc2Nc2ncccc21	3%	4%	?	-4%	-1%	?
O=C(Nc1nccs1)c1cc2c(s1)-c1ccccc1OC2	1.7µM*	3.2µM*	?	2µM*	8.2µM*	10µM*
O=C(CCN1C(=O)/C(=C\c2ccco2)SC1=S)Nc1ccc(C(=O)O)c(O)c1	11µM*	-1%	19%	0%	0%[9.26 µM]	.
N/C(=N\OC(=O)C1CCCCC1)c1ccc(Br)cc1	9.5µM*	?	?	19%	?	.
O=C(Nc1cccc2ccccc12)N1CCOCC1	-2%	1%	11%	1%	1%	-4%
Cn1c(O)c(N=NC(=O)Cn2c(C(F)(F)F)nc3ccccc32)c2ccccc21	-2%	1%	-23%	2%	-3%	-19%
COc1cccc(NC(=O)Nc2cccn(Cc3ccccc3)c2=O)c1	17µM*	0%	-24%	3%	-5%	-28%
O=C(CSc1ccccn1)Nc1ccc(Cl)cn1	-20%	26%	14%	1%	12%	.
CCC1C/C(=C\c2cc(OC)c(OC)cc2OC)C(=O)/C(=C/c2cc(OC)c(OC)cc2OC)C1 (stereo unspecified)	2%	1%	6.5µM*	-5%	-13%	.
CN=c1scc(C)n1/N=C/c1cc(Br)c(O)c(OC)c1	17µM*	26%	?	2%	2%	?
COc1cccc(-c2nc(NC(C)C)c3ccccc3n2)c1O	-18%	0%	5.2µM*	6%	-6%	-17%
COc1ccc2cc3c(N)nn(C(=O)c4ccc(F)cc4Cl)c3nc2c1	5%	.	.	.	.	-44%
FC(F)(F)c1nc2ccccc2nc1N/N=C\c1ccccc1	15µM*	7%	26%	0%	1%	-18%
CC1CCN(S(=O)(=O)c2nnc(NC(=O)COc3ccccc3)s2)CC1	2%	-1%	1%	1%	-1%	.
COC(=O)c1ccc(CN(c2ccc(C)cc2)S(=O)(=O)c2ccc3c(c2)OCCO3)o1	1%	-3%	21µM*	6%	0%	8%
Oc1ccc(/C=N/Nc2ccnc3cc(Cl)ccc23)c(O)c1O	?	10%	3%	-2%	28%	.
